Source: PubChem BioAssay AID1159580 (chemical genetic matrix, 2015)
Where “and” joins values, the source holds several entries; their conditions need not be identical. Equal values may be shown once. In all, about 5,500 compounds went through this assay and about 2,000 (36%) were called active. Another 18% or so got no clear call; they are omitted. Cut-off read from the data, not from the text of the source: active = normalized growth mostly below about 0.91 (no sharp cut-off); inconclusive = no clear call, values can overlap the other calls; inactive = mostly above about 0.92. The list shows a part of the results.

Experiment: chemical genetic growth profiling, strain panel (AID 1159580);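 note: tested at 20 µM; growth read once vehicle control cultures reached saturation at 30 °C; 1 = growth at the plate median or of vehicle wells; lower values mean less growth of the strain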
Conditions: S. cerevisiae deletion strains, growth OD

Measured: normalized growth

Nc1ccc(C(=O)O)cc1
inactive: locus YAL021C, strain ccr4, stronger effect = lower value 0.984 | locus YAL026C, strain drs2, stronger effect = lower value 1.01 | locus YAL030W, strain snc1, stronger effect = lower value 1.01 | locus YBL061C, strain skt5, stronger effect = lower value 1.02 | locus YBR009C, strain hhf1, stronger effect = lower value 0.993 | locus YBR021W, strain FUR4, stronger effect = lower value 1.01 | locus YBR023C, strain chs3, stronger effect = lower value 1.03 | locus YBR171W, strain sec66, stronger effect = lower value 1.02 | locus YBR229C, strain ROT2, stronger effect = lower value 0.996 | locus YBR231C, strain swc5, stronger effect = lower value 1.04 | locus YBR279W, strain paf1, stronger effect = lower value 1.02 | locus YCL011C, strain gbp2, stronger effect = lower value 1.01 | locus YCL016C, strain dcc1, stronger effect = lower value 1.03 | locus YCL029C, strain bik1, stronger effect = lower value 1.01 | locus YCL061C, strain MRC1, stronger effect = lower value 1.02 | locus YCL069W, strain vba3, stronger effect = lower value 1.01 | locus YCR088W, strain abp1, stronger effect = lower value 1.01 | locus YDL005C, strain med2, stronger effect = lower value 1.02 | locus YDL035C, strain GPR1, stronger effect = lower value 1.01 | locus YDL040C, strain nat1, stronger effect = lower value 1.02 | locus YDL074C, strain BRE1, stronger effect = lower value 1.03 | locus YDL101C, strain DUN1, stronger effect = lower value 1.02 | locus YDL134C, strain PPH21, stronger effect = lower value 1.01 | locus YDL185W, strain tfp1, stronger effect = lower value 1.03 | locus YDL192W, strain arf1, stronger effect = lower value 1.01 | locus YDR001C, strain nth1, stronger effect = lower value 1 | locus YDR069C, strain doa4, stronger effect = lower value 1.04 | locus YDR101C, strain arx1, stronger effect = lower value 0.996 | locus YDR137W, strain rgp1, stronger effect = lower value 1.01 | locus YDR159W, strain sac3, stronger effect = lower value 1 | locus YDR162C, strain NBP2, stronger effect = lower value 1.02 | locus YDR195W, strain ref2 1.04 | locus YDR297W, strain sur2, stronger effect = lower value 1.02 | locus YDR318W, strain mcm21, stronger effect = lower value 1.01 | locus YDR334W, strain swr1, stronger effect = lower value 1.01 | locus YDR335W, strain msn5, stronger effect = lower value 1.02 | locus YDR388W, stronger effect = lower value 1.01 | locus YDR392W, strain spt3, stronger effect = lower value 0.972 | locus YDR502C, strain sam2, stronger effect = lower value 1.01 | locus YEL003W, strain gim4, stronger effect = lower value 1.02 | locus YEL037C, strain rad23, stronger effect = lower value 1.01 | locus YEL061C, strain CIN8 (second series), stronger effect = lower value 1.02 | locus YEL061C, strain CIN8, stronger effect = lower value 1 | locus YER015W, strain faa2, stronger effect = lower value 1.04 | locus YER016W, strain bim1, stronger effect = lower value 0.987 | locus YER110C, stronger effect = lower value 1.02 | locus YER111C, strain swi4, stronger effect = lower value 1.03 | locus YER155C, strain BEM2 (second series), stronger effect = lower value 1.04 | locus YER155C, strain BEM2, stronger effect = lower value 0.994 | locus YER167W, strain BCK2, stronger effect = lower value 1.01 | locus YFR010W, strain ubp6, stronger effect = lower value 1.02 | locus YGL078C, strain dbp3, stronger effect = lower value 1 | locus YGL086W, strain mad1, stronger effect = lower value 1 | locus YGL167C, strain pmr1, stronger effect = lower value 1.02 | locus YGL173C, strain kem1, stronger effect = lower value 1.03 | locus YGL227W, strain vid30, stronger effect = lower value 1 | locus YGL240W, strain doc1, stronger effect = lower value 1.03 | locus YGL248W, strain PDE1, stronger effect = lower value 1 | locus YGL253W, strain hxk2, stronger effect = lower value 1.01 | locus YGR078C, strain PAC10, stronger effect = lower value 1 | locus YGR135W, strain pre9, stronger effect = lower value 1.02 | locus YGR252W, strain gcn5, stronger effect = lower value 1.04 | locus YHR027C, strain rpn1, stronger effect = lower value 1.02 | locus YHR030C, strain SLT2, stronger effect = lower value 0.999 and 1.11 | locus YHR079C, strain IRE1 (second series), stronger effect = lower value 1.01 | locus YHR079C, strain IRE1, stronger effect = lower value 1.01 | locus YHR094C, strain hxt1, stronger effect = lower value 1.01 | locus YHR129C, strain ARP1, stronger effect = lower value 1 | locus YHR142W, strain chs7, stronger effect = lower value 0.988 | locus YHR200W, strain rpn10, stronger effect = lower value 1.02 | locus YIL066C, strain RNR3, stronger effect = lower value 1.01 | locus YIL073C, strain SPO22, stronger effect = lower value 1.03 | locus YIL125W, strain kgd1, stronger effect = lower value 1.01 | locus YIR030C, strain dcg1, stronger effect = lower value 1.02 | locus YJL092W, strain hpr5, stronger effect = lower value 1.02 | locus YJL095W, strain BCK1 (second series), stronger effect = lower value 1 | locus YJL095W, strain BCK1, stronger effect = lower value 1.04 and 1.01 | locus YJL115W, strain asf1, stronger effect = lower value 1.02 | locus YJL129C, strain trk1, stronger effect = lower value 1.02 | locus YJL134W, strain LCB3, stronger effect = lower value 1 | locus YJL154C, strain vps35, stronger effect = lower value 1.03 | locus YJL164C, strain tpk1, stronger effect = lower value 1 | locus YJL166W, strain qcr8, stronger effect = lower value 1.06 | locus YJL168C, strain set2, stronger effect = lower value 1.01 | locus YJL187C, strain SWE1 (second series), stronger effect = lower value 1.03 | locus YJL187C, strain SWE1, stronger effect = lower value 1.02 | locus YJR043C, strain POL32, stronger effect = lower value 0.996
